Measured values reported in PubChem BioAssay AID463173 (ICCB-Longwood Screening Facility, Harvard Medical School, 2010).
Among all 52,000 compounds or so, about 4,300 (8.3%) were called active. This excerpt belongs to a sample that is enriched for actives. A number with no mark means an inactive call. Rule as the data show it: active = survival mostly below about 52% (no sharp cut-off); inactive = mostly above about 56%.

Tested on: DeltatarO mutant
Assay: growth inhibition of S. aureus wild type versus tarO mutant, primary screen, teichoic acid synthesis inhibitors, RN4220, OD600 (AID 463173)
Conditions: OD600, 18 h, hits give low values, screened at 18.75 µg/mL (by protocol)

| SMILES | survival |
| --- | --- |
| COc1ccc(Cn2c(=O)c3ccccc3n3c(-c4ccc(C)cc4)nnc23)cc1 | 90% |
| CCOc1ccc(NC(=O)CSc2oc(-c3cccs3)nc2S(=O)(=O)c2ccc(Cl)cc2)cc1 | 63% |
| Cc1cc2c(cc1S(=O)(=O)N(CCN(C)C)Cc1ccco1)OCC(=O)N2 | 98% |
| CC(=O)c1ccc(NC(=O)C2=CC(c3ccc4c(c3)OCO4)=NS(=O)(=O)N2C)cc1 | 103% |
| COC(=O)c1ccc(-c2ccc(/C=N/NC(=O)CC3(C)OCCCO3)o2)cc1 | 96% |
| CCC(=O)N(Cc1cc(=O)[nH]c2ccccc12)C1CCCCC1 | 69% |
| COc1ccc(N(CC(=O)Nc2cccc(Cl)c2C)S(=O)(=O)c2c(C)nn(C)c2C)cc1 | 62% |
| O=C(NCCCN1CCN(c2ccc(F)cc2)CC1)c1cnn(-c2ccc(F)cc2)c1-n1cccc1 | 70% |
| COC(=O)CNc1ccc(C)c(C)c1 | 67% |
| CC(=O)c1ccc(NC(=O)Cn2c(=O)cc(C)c3c(C)nn(-c4cccc(F)c4)c32)cc1 | 81% |
| CCN(CC)c1ccc(-c2nc(-c3ccco3)no2)cc1[N+](=O)[O-] | 47% |
| Cc1cccc(N2CCN(C(=O)c3cnn(-c4cccc(Cl)c4C)c3C3CCNCC3)CC2)c1C | 80% |
| Cc1ccc(CNC(=O)c2ccc(-c3nc(CN4CCc5ccccc54)c(C)o3)cc2)cc1 | 84% |
| CNC(=O)c1cc2c(n(-c3ccc(C)cc3)c1=O)CC(C)(C)CC2=O | 93% |
| Cc1cccc(C)c1Nc1c(-c2ccsc2)nc2ccc(Cl)cn12 | 80% |
| Cc1cc(Nc2ccccc2Cl)n2nc(-c3ccco3)nc2n1 | 88% |
| CCCC1=Nc2cc(C(=O)N3CCC(C(=O)OCC)CC3)ccc2Sc2ccccc21 | 79% |
| CCN(C(=O)c1cc2c(Cl)nc3ccc(C)cc3c2s1)c1cc(OC)ccc1OC | 61% |
| Cc1cc2nc(-c3ccc(OCc4ccccc4)cc3)cc(C(F)(F)F)n2n1 | 79% |
| O=S(=O)(Nc1cccc(-c2ccc(N3CCCCCC3)nn2)c1)c1ccc(F)cc1 | 79% |
| COc1ccc(CC(=O)N(Cc2nc(-c3ccc(C)cc3)no2)C(C)C)cc1 | 31% (active) |
| COc1ccccc1N1CCN(C(=O)CCS(=O)(=O)c2cc(Br)cc3c2N(C(=O)C2CC2)CC3)CC1 | 83% |
| O=C(c1cnc2c(c1)COc1ccccc1-2)c1ccccc1O | 3% (active) |

| SMILES | survival |
| --- | --- |
| Oc1ccc(NCc2ccccc2OCc2ccccc2Cl)cc1 | 52% (active) |
| Cc1ccccc1NC(=O)Cn1c(=O)n(CCC(=O)NCc2ccc3c(c2)OCO3)c(=O)c2sccc21 | 150% |
| Cc1cccc(-n2ncc(C(=O)NCc3ccco3)c2C2CCN(C(=O)OC(C)(C)C)CC2)c1 | 81% |
| CCOc1ccc(CCNC(=O)c2cc3n(n2)CCCN(Cc2ccc(C)cc2)C3=O)cc1OCC | 112% |
| CCOc1ccc(NC(=O)CSc2nc3ccccc3nc2N2CCOCC2)cc1 | 87% |
| COc1ccc(-c2cc(C(F)(F)F)nc(SCCC(=O)N3CCN(C)CC3)n2)cc1 | 114% |
| O=C(CSc1nc2ccccc2n1Cc1ccccc1F)NCc1ccccc1 | 97% |
| CC(=O)N1CCc2cc(Br)cc(S(=O)(=O)N3CCN(c4cccc(C)c4)C(C)C3)c21 (configuration not stated) | 74% |
| Cc1ccc(Cl)cc1N1CCN(C(=O)C2CCCN(S(=O)(=O)c3ccc(Br)s3)C2)CC1 (configuration not stated) | 113% |
| CN(C)c1ccc(C(CNC(=O)c2ccccc2Cl)N2CCc3ccccc32)cc1 (configuration not stated) | 37% (active) |
| CCOc1ccc(-c2cc(-c3nc(-c4cc(OC)c(OC)c(OC)c4)no3)[nH]n2)cc1Cl | 96% |
| CCCCC(=O)Oc1ccc2oc(-c3ccc(OC)cc3)cc(=O)c2c1 | 30% (active) |
| COc1ccc(OC)c(CNC(=O)c2cc(=O)[nH]c3ccc(S(=O)(=O)N4CCCCC4C)cc23)c1 (configuration not stated) | 6% (active) |
| CCN(CC)C(=O)c1sc2c(c1C)c(=O)n(-c1ccc(Cl)c(Cl)c1)c(=O)n2CC(=O)Nc1cccc(OC)c1 | 70% |
| CC1=C(C(=O)Nc2ccc(C)cc2C)C(c2ccccc2)n2ncc(C(=O)Nc3ccccc3)c2N1 (configuration not stated) | 58% |
| O=C(NCc1ccco1)C(c1ccccc1)N(C(=O)Cn1nnc2ccccc21)C1CCCC1 (configuration not stated) | 105% |
| Cc1ccc(-n2ncc(C(=O)NC3CCCCC3)c2C2CCN(C(=O)OC(C)(C)C)CC2)cc1 | 116% |
| CCC(CC)C(=O)Nc1nnc(S(=O)(=O)N2c3ccccc3CC2C)s1 (configuration not stated) | 61% |
| O=c1c(S(=O)(=O)c2cccc(Cl)c2)cn(Cc2ccccc2)c2cc(N3CCOCC3)c(F)cc12 | 83% |
| Cc1ccc2oc(=O)c3cnn(CC(=O)Nc4cccc(C(F)(F)F)c4)c3c2c1 | 87% |
| Cc1cccc(-c2nc3c4ccccc4nc(N4CCN(c5ccc(F)cc5)CC4)n3n2)c1 | 65% |
| CCOC(=O)c1cnc2ccc(C(=O)OC)cc2c1Nc1ccc(OCc2ccccc2Cl)cc1 | 151% |
| COc1ccc(CCNc2nc(-c3ccc(C)cc3)cc(C(F)F)n2)cc1OC | 87% |

| SMILES | survival |
| --- | --- |
| CCOCCc1nn2c(=O)cc(COC(=O)c3ccco3)nc2s1 | 88% |
| COc1ccc2c(c1)-c1nc(NC(=O)c3ccc(OC)c(Br)c3)sc1CC2 | 59% |
| CC(=O)N1CCc2cc(S(=O)(=O)NC(Cc3ccccc3)C(=O)NCc3ccccc3)ccc21 (configuration not stated) | 79% |
| CCOC(=O)c1cccc(NC(=O)Nc2c(C)n(C)n(-c3ccccc3)c2=O)c1 | 94% |
| O=C(CSc1nc2c([nH]c3ccccc32)c(=O)n1-c1ccc(Cl)cc1)NC1CCCCC1 | 87% |
| COc1ccc(-c2cc(C(=O)Oc3ccc(Br)cc3)c3ccccc3n2)cc1 | 48% |
| CCOc1ccc(NC(=O)CSc2nccn2Cc2ccco2)cc1 | 91% |
| COc1ccc(CCCN=C(N)N)cc1Cl | 105% |
| C=CCN1C(=O)C2C(C(=O)NC3CCCCC3C)C3(C)C=CC2(O3)C1C(=O)NC(C)(C)C (configuration not stated) | 65% |
| Cc1cc(=O)n(CC(=O)Nc2cccc([N+](=O)[O-])c2)c(-n2nc(C)cc2C)n1 | 95% |
| CC(C)n1nc(CC(=O)O)c2ccccc2c1=O | 79% |
| CCc1cccc(C)c1NC(=O)c1ccc2c(c1)CCN2S(=O)(=O)c1ccc(Cl)cc1 | 67% |
| Cc1ccc(NS(=O)(=O)c2ccc3c(c2)CCN3C(=O)C2CC2)c(C)c1 | 58% |
| Cc1ccc(C(=O)Nc2ccc3nc(N4CCCCC4)cc(C)c3c2)cc1F | 55% |
| CCn1c(C(=O)Nc2cc(Cl)ccc2C)cc2sc(Cl)cc21 | 77% |
| c1ccc(Nc2c(-c3c[nH]c4ccccc34)nc3ccccn23)cc1 | 54% (active) |
| COc1ccc(OC)c(CCNc2ncnc3onc(-c4ccc(Cl)cc4)c23)c1 | 94% |
| COc1ccccc1N1CCN(C(=O)c2cnc(N3CCOCC3)c3ccccc23)CC1 | 78% |
| COc1ccc(/C=C/C(=O)Nc2cc(-c3nc4ccccc4o3)ccc2OC)cc1 | 50% |
| O=C(Nc1nnc(S(=O)(=O)N2CCCC2)s1)c1ccccc1F | 28% (active) |
| CCOc1ccccc1NC(=O)C(=O)NCC(c1cccnc1)N1CCN(c2ccccc2)CC1 (configuration not stated) | 54% |
| CCOc1ccc(C(=O)NCc2ccc3c(c2)CCN3C(=O)c2ccc(Cl)cc2)cc1 | 91% |
| CCOc1ccc(N2CC(c3nc4ccccc4n3CCOc3ccccc3)CC2=O)cc1 (configuration not stated) | 33% (active) |

| SMILES | survival |
| --- | --- |
| O=S(=O)(Nc1cccc(-c2ccc(N3CCCC3)nn2)c1)c1ccc(F)c(C(F)(F)F)c1 | 71% |
| COc1ccc(-c2noc(-c3ccc(NCCc4ccccc4)c([N+](=O)[O-])c3)n2)cc1 | 42% (active) |
| CCOC(=O)c1c(NC(=O)/C=C/c2ccc(Cl)cc2)sc2c1CCC(C)C2 (configuration not stated) | 44% (active) |
| Cc1ccc(OCCSc2nc3ccccc3n2CC(=O)N2CCCCC2)cc1C | 46% (active) |
| CCc1ccc(NC(=O)c2cc(S(=O)(=O)N3CCCCCC3)ccc2F)cc1 | 99% |
| O=C(CSc1nnc(Cc2ccccc2)n1Cc1ccccc1)NCc1ccco1 | 63% |
| O=C(c1cc2cc3ccc(Cl)cc3nc2o1)N1CCN(c2cccc(Cl)c2)CC1 | 46% (active) |
| CC(C)CCOc1ccc(C(=O)Nc2sc3c(c2C#N)CCCCC3)cc1 | 127% |
| Cc1cc(Nc2ccc(F)cc2)n2c(nc3ccccc32)c1C#N | 89% |
| COc1cccc(CNC(=O)c2ccc3oc(=O)n(Cc4ccccc4)c3c2)c1 | -1% (active) |
| CCn1cc(C(=O)NCc2ccc(Cl)cc2)c(=O)c2cc(S(=O)(=O)N(C)C3CCCCC3)ccc21 | 70% |
| Cc1cccc(OCCCCn2c(C3CC(=O)N(c4ccc(C)cc4C)C3)nc3ccccc32)c1 (configuration not stated) | 47% |
| COc1ccc(CCNC(=O)CCc2c(C)nc3cc(-c4ccccc4OC)nn3c2C)c(OC)c1 | 54% (active) |
| CC(=O)c1ccc(NC(=O)c2cc(-c3ccc(Cl)c(Cl)c3)on2)cc1 | 47% (active) |
| O=C(NCc1ccccc1Cl)c1cc2ccccc2o1 | 74% |
| CN(Cc1ccccc1)c1ccc(-c2nc(-c3ccco3)no2)cc1[N+](=O)[O-] | 52% |
| CCOC(=O)CSc1nc(-c2ccccc2)cc(C(F)(F)F)c1C#N | 70% |
| Cc1nnsc1C(=O)Oc1ccc(C#N)cc1 | 89% |
| CCOc1ccc(CC(=O)NCCc2csc3nc(-c4ccccc4F)nn23)cc1 | 91% |
| CCc1ccc(NC(=O)CNC(=O)Cn2c(C)cc3ccccc3c2=O)cc1 | 114% |
| CCOc1ccc(C2c3c(-c4ccc(C)cc4)n[nH]c3C(=O)N2c2ccc(Cl)cc2)cc1 (configuration not stated) | 91% |
| CCn1c(NN)nc2sc3c(c2c1=O)CC(C)(C)OC3 | 104% |
| COc1ccc(CCNC(=O)c2ccc3c(c2)CCN3S(=O)(=O)c2ccc(C)cc2)cc1 | 43% (active) |
